Screen size: about 5,500 compounds; about 2,000 (36%) were called active. About 18% were inconclusive and are not listed. Cut-off read from the data, not from the text of the source: active = normalized growth mostly below about 0.91 (no sharp cut-off); inconclusive = no clear call, values can overlap the other calls; inactive = mostly above about 0.92. This is one part of the list.
Assay: chemical genetic growth profiling, strain panel (AID 1159580);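 note: tested at 20 µM; growth read once vehicle control cultures reached saturation at 30 °C; 1 = growth at the plate median or of vehicle wells; lower values mean less growth of the strain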
Conditions: S. cerevisiae deletion strains, growth OD
[1] = locus YAR019C, strain CDC15, hits give low values
[2] = locus YBL105C, strain PKC1, hits give low values
[3] = locus YBR135W, strain CKS1, hits give low values
[4] = locus YBR136W, strain MEC1, hits give low values
[5] = locus YBR160W, strain CDC28, hits give low values
[6] = locus YDL017W, strain CDC7, hits give low values
[7] = locus YDL028C, strain MPS1, hits give low values
[8] = locus YDL101C, strain DUN1, hits give low values
[9] = locus YDL108W, strain KIN28, hits give low values
[10] = locus YDL132W, strain cdc53, hits give low values
[11] = locus YDL214C, strain PRR2, hits give low values
[12] = locus YDR052C, strain DBF4, hits give low values
[13] = locus YDR054C, strain cdc34, hits give low values
[14] = locus YDR226W, strain ADK1, hits give low values
[15] = locus YDR477W, strain SNF1, hits give low values
[16] = locus YER123W, strain YCK3, hits give low values
[17] = locus YER133W, strain GLC7, hits give low values
[18] = locus YFL009W, strain cdc4, hits give low values
[19] = locus YFL029C, strain CAK1, hits give low values
[20] = locus YFR003C, strain YPI1, hits give low values
[21] = locus YFR019W, strain FAB1, hits give low values
[22] = locus YFR028C, strain CDC14, hits give low values
[23] = locus YGR040W, strain KSS1, hits give low values
[24] = locus YGR052W, strain FMP48, hits give low values
[25] = locus YGR092W, strain DBF2, hits give low values
[26] = locus YHR030C, strain SLT2, hits give low values
[27] = locus YHR079C, strain IRE1, hits give low values
[28] = locus YHR082C, strain KSP1, hits give low values
[29] = locus YHR205W, strain SCH9, hits give low values
[30] = locus YIL147C, strain SLN1, hits give low values
[31] = locus YJL095W, strain BCK1, hits give low values
[32] = locus YJL128C, strain PBS2, hits give low values
[33] = locus YJL157C, strain FAR1, hits give low values
[34] = locus YJR016C, strain ILV3, hits give low values
[35] = locus YJR066W, strain TOR1 (second series), hits give low values
[36] = locus YJR066W, strain TOR1, hits give low values
[37] = locus YKL048C, strain ELM1, hits give low values
[38] = locus YKL067W, strain YNK1, hits give low values
[39] = locus YKL101W, strain HSL1, hits give low values
[40] = locus YKL193C, strain SDS22, hits give low values
[41] = locus YKL203C, strain TOR2, hits give low values
[42] = locus YLR113W, strain HOG1, hits give low values
[43] = locus YLR133W, strain CKI1, hits give low values
[44] = locus YLR403W, strain SFP1, hits give low values
[45] = locus YML070W, strain DAK1, hits give low values
[46] = locus YMR001C, strain CDC5, hits give low values
[47] = locus YMR205C, strain PFK2 (second series), hits give low values
[48] = locus YMR277W, strain FCP1, hits give low values
[49] = locus YNL006W, strain LST8, hits give low values
[50] = locus YNL020C, strain ARK1, hits give low values
[51] = locus YNL161W, strain CBK1, hits give low values
[52] = locus YNL183C, strain NPR1, hits give low values
[53] = locus YNL207W, strain RIO2, hits give low values
[54] = locus YNL222W, strain SSU72, hits give low values
[55] = locus YNL307C, strain MCK1 (second series), hits give low values
[56] = locus YOL078W, strain AVO1, hits give low values
[57] = locus YOL136C, strain PFK27, hits give low values
[58] = locus YOR061W, strain CKA2, hits give low values
[59] = locus YOR119C, strain RIO1, hits give low values
[60] = locus YOR231W, strain MKK1, hits give low values
[61] = locus YOR329C, strain SCD5, hits give low values
[62] = locus YPL031C, strain PHO85, hits give low values
[63] = locus YPL153C, strain RAD53, hits give low values
[64] = locus YPL204W, strain HRR25, hits give low values
[65] = locus YPL209C, strain IPL1, hits give low values
[66] = locus YPL256C, strain CLN2, hits give low values
[67] = locus YPR025C, strain CCL1, hits give low values
[68] = locus YPR106W, strain ISR1, hits give low values
[69] = locus YPR111W, strain DBF20, hits give low values
[70] = strain NNK1, hits give low values
[71] = strain TSCII, hits give low values

Measured: normalized growth

CC(C)(C)NC(=S)N/N=C\c1ccccc1O
inactive: [1] 0.954 | [2] 0.957 | [3] 0.958 | [4] 0.958 | [5] 0.947 | [6] 0.96 | [7] 0.951 | [8] 0.964 | [9] 0.947 | [10] 0.95 | [11] 0.924 | [12] 0.97 | [13] 0.943 | [14] 0.961 | [15] 0.876 | [16] 0.848 | [17] 0.882 | [18] 0.928 | [19] 0.947 | [20] 0.955 | [21] 0.95 | [22] 0.957 | [23] 0.875 | [24] 0.954 | [25] 0.692 | [26] 0.901 | [27] 0.806 | [28] 0.931 | [29] 0.972 | [30] 0.953 | [31] 0.941 | [32] 0.949 | [33] 0.891 | [34] 0.954 | [35] 0.878 | [36] 0.789 | [37] 0.947 | [38] 0.897 | [39] 0.917 | [40] 0.951 | [41] 0.968 | [42] 0.915 | [43] 0.926 | [44] 0.867 | [45] 0.902 | [46] 0.95 | [47] 0.941 | [48] 0.93 | [49] 0.945 | [50] 0.903 | [51] 0.955 | [52] 0.955 | [53] 0.954 | [54] 0.944 | [55] 0.841 | [56] 0.955 | [57] 0.904 | [58] 0.882 | [59] 0.909 | [60] 0.828 | [61] 0.959 | [62] 0.867 | [63] 0.865 | [64] 0.837 | [65] 0.941 | [66] 0.949 | [67] 0.954 | [68] 0.968 | [69] 0.949 | [70] 0.967 | [71] 0.94

CC(NC(=S)N/N=C\c1ccccc1O)c1ccccc1 (stereo not drawn)
inactive: [1] 0.984 | [2] 0.982 | [3] 0.971 | [4] 0.975 | [5] 0.974 | [6] 0.974 | [7] 0.981 | [8] 0.977 | [9] 0.969 | [10] 0.973 | [11] 0.973 | [12] 0.986 | [13] 0.951 | [14] 0.97 | [15] 0.927 | [16] 0.905 | [17] 0.953 | [18] 0.972 | [19] 0.974 | [20] 0.979 | [21] 0.99 | [22] 0.982 | [23] 0.944 | [24] 1.06 | [25] 0.897 | [27] 0.951 | [28] 1.03 | [29] 1.01 | [30] 0.985 | [31] 0.87 | [32] 0.986 | [33] 0.966 | [34] 0.977 | [35] 0.944 | [36] 0.943 | [37] 0.972 | [38] 0.992 | [39] 0.978 | [40] 0.976 | [41] 0.98 | [42] 0.966 | [43] 0.97 | [44] 0.939 | [45] 0.964 | [46] 0.979 | [47] 0.977 | [48] 0.971 | [49] 0.991 | [50] 0.964 | [51] 0.984 | [52] 0.896 | [53] 0.976 | [54] 0.974 | [55] 0.933 | [56] 0.978 | [57] 0.984 | [58] 0.959 | [59] 1.04 | [60] 0.981 | [61] 0.983 | [62] 0.927 | [63] 0.929 | [64] 0.922 | [65] 0.979 | [66] 0.944 | [67] 0.979 | [68] 0.992 | [69] 0.983 | [70] 0.992 | [71] 0.978
active: [26] 0.772

COc1ccccc1NC(=S)N/N=C\c1ccccc1O
inactive: [1] 0.962 | [2] 0.968 | [3] 0.967 | [4] 0.965 | [5] 0.967 | [6] 0.967 | [7] 0.96 | [8] 0.978 | [9] 0.954 | [10] 0.965 | [11] 0.941 | [12] 0.973 | [13] 0.957 | [14] 0.959 | [15] 0.938 | [16] 0.928 | [17] 0.942 | [18] 0.965 | [19] 0.953 | [20] 0.97 | [21] 0.976 | [22] 0.966 | [23] 0.939 | [24] 1.02 | [25] 0.891 | [26] 0.903 | [27] 0.956 | [28] 0.964 | [29] 0.98 | [30] 0.961 | [31] 0.978 | [32] 0.957 | [33] 0.951 | [34] 0.979 | [35] 0.903 | [36] 0.942 | [37] 0.962 | [38] 0.955 | [39] 0.948 | [40] 0.964 | [41] 0.971 | [42] 0.955 | [43] 0.942 | [44] 0.916 | [45] 0.973 | [46] 0.958 | [47] 0.959 | [48] 0.966 | [49] 0.97 | [50] 0.955 | [51] 0.967 | [52] 0.975 | [53] 0.97 | [54] 0.967 | [55] 0.949 | [56] 0.968 | [57] 0.967 | [58] 0.931 | [59] 0.941 | [60] 0.967 | [61] 0.969 | [62] 0.93 | [63] 0.937 | [64] 0.941 | [65] 0.967 | [66] 0.929 | [67] 0.968 | [68] 0.969 | [69] 0.978 | [70] 0.986 | [71] 0.969
